Reference: PubChem BioAssay AID1159580 (chemical genetic matrix, 2015)
The campaign covered roughly 5,500 compounds. About 2,000 (36%) were called active. About 18% were inconclusive and are not listed. No stated cut-off is given here; in the data, active means normalized growth mostly below about 0.91 (no sharp cut-off); inconclusive means no clear call, values can overlap the other calls; inactive means mostly above about 0.92. The list shows a part of the results.

Experiment: chemical genetic growth profiling, strain panel (AID 1159580);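 further: tested at 20 µM; growth read once vehicle control cultures reached saturation at 30 °C; 1 = growth at the plate median or of vehicle wells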
Conditions: S. cerevisiae deletion strains, growth OD

Measured: normalized growth

CC(C)Oc1ccc2c(=O)cc(-c3ccccc3)oc2c1
inactive: locus YAL021C, strain ccr4, stronger effect = lower value 0.956 | locus YAL026C, strain drs2, stronger effect = lower value 0.934 | locus YAL030W, strain snc1, stronger effect = lower value 0.955 | locus YBL061C, strain skt5, stronger effect = lower value 0.929 | locus YBR009C, strain hhf1, stronger effect = lower value 0.952 | locus YBR023C, strain chs3, stronger effect = lower value 0.944 | locus YBR171W, strain sec66, stronger effect = lower value 0.912 | locus YBR229C, strain ROT2, stronger effect = lower value 0.915 | locus YBR231C, strain swc5, stronger effect = lower value 0.937 | locus YBR279W, strain paf1, stronger effect = lower value 0.963 | locus YCL011C, strain gbp2, stronger effect = lower value 0.923 | locus YCL016C, strain dcc1, stronger effect = lower value 0.94 | locus YCL069W, strain vba3, stronger effect = lower value 0.95 | locus YCR088W, strain abp1, stronger effect = lower value 0.933 | locus YDL005C, strain med2, stronger effect = lower value 0.96 | locus YDL035C, strain GPR1, stronger effect = lower value 0.984 | locus YDL040C, strain nat1, stronger effect = lower value 0.953 | locus YDL074C, strain BRE1, stronger effect = lower value 0.871 | locus YDL101C, strain DUN1, stronger effect = lower value 0.938 | locus YDR001C, strain nth1, stronger effect = lower value 0.943 | locus YDR069C, strain doa4, stronger effect = lower value 0.972 | locus YDR150W, strain NUM1, stronger effect = lower value 0.937 | locus YDR159W, strain sac3, stronger effect = lower value 0.919 | locus YDR162C, strain NBP2, stronger effect = lower value 0.953 | locus YDR195W, strain ref2 1.03 | locus YDR297W, strain sur2, stronger effect = lower value 0.95 | locus YDR334W, strain swr1, stronger effect = lower value 0.953 | locus YDR335W, strain msn5, stronger effect = lower value 0.962 | locus YEL037C, strain rad23, stronger effect = lower value 0.953 | locus YEL061C, strain CIN8 (second series), stronger effect = lower value 0.916 | locus YER015W, strain faa2, stronger effect = lower value 0.962 | locus YER016W, strain bim1, stronger effect = lower value 0.956 | locus YER111C, strain swi4, stronger effect = lower value 0.959 | locus YER167W, strain BCK2, stronger effect = lower value 0.925 | locus YFR010W, strain ubp6, stronger effect = lower value 0.936 | locus YGL167C, strain pmr1, stronger effect = lower value 0.946 | locus YGL173C, strain kem1, stronger effect = lower value 0.943 | locus YGL240W, strain doc1, stronger effect = lower value 0.901 | locus YGL248W, strain PDE1, stronger effect = lower value 0.912 | locus YGL253W, strain hxk2, stronger effect = lower value 0.926 | locus YGR078C, strain PAC10, stronger effect = lower value 0.903 | locus YGR135W, strain pre9, stronger effect = lower value 0.907 | locus YGR252W, strain gcn5, stronger effect = lower value 0.827 | locus YHR013C, strain ard1, stronger effect = lower value 0.859 | locus YHR027C, strain rpn1, stronger effect = lower value 0.947 | locus YHR030C, strain SLT2, stronger effect = lower value 0.92 | locus YIL066C, strain RNR3, stronger effect = lower value 0.939 | locus YIL073C, strain SPO22, stronger effect = lower value 0.921 | locus YJL092W, strain hpr5, stronger effect = lower value 0.928 | locus YJL095W, strain BCK1 (second series), stronger effect = lower value 0.948 | locus YJL095W, strain BCK1, stronger effect = lower value 0.888 | locus YJL115W, strain asf1, stronger effect = lower value 0.958 | locus YJL154C, strain vps35, stronger effect = lower value 0.952 | locus YJL164C, strain tpk1, stronger effect = lower value 0.923 | locus YJL187C, strain SWE1 (second series), stronger effect = lower value 0.906 | locus YJL187C, strain SWE1, stronger effect = lower value 0.951 | locus YJR043C, strain POL32, stronger effect = lower value 0.941 | locus YJR075W, strain HOC1, stronger effect = lower value 0.904 | locus YKL160W, strain elf1, stronger effect = lower value 0.913 | locus YKL190W, strain CNB1, stronger effect = lower value 0.945 | locus YKR026C, strain gcn3, stronger effect = lower value 0.934 | locus YKR091W, strain srl3, stronger effect = lower value 0.965 | locus YLL001W, strain dnm1, stronger effect = lower value 0.951 | locus YLL026W, stronger effect = lower value 0.955 | locus YLL041C, strain sdh2, stronger effect = lower value 0.957 | locus YLR027C, strain aat2, stronger effect = lower value 0.957 | locus YLR039C, strain RIC1, stronger effect = lower value 0.815 | locus YLR058C, strain SHM2, stronger effect = lower value 0.915 | locus YLR258W, strain gsy2, stronger effect = lower value 0.948 | locus YLR262C, strain YPT6, stronger effect = lower value 0.861 | locus YLR268W, strain sec22, stronger effect = lower value 0.906 | locus YLR342W, strain FKS1 (second series), stronger effect = lower value 0.911 | locus YLR342W, strain FKS1, stronger effect = lower value 0.916 | locus YLR357W, strain rsc2, stronger effect = lower value 0.869 | locus YLR370C, strain arc18, stronger effect = lower value 0.941 | locus YLR384C, strain iki3, stronger effect = lower value 0.944 | locus YML032C, strain rad52, stronger effect = lower value 0.908 | locus YML120C, strain ndi1, stronger effect = lower value 0.963 | locus YMR058W, strain fet3, stronger effect = lower value 0.916 | locus YMR125W, strain sto1, stronger effect = lower value 0.953 | locus YMR129W, stronger effect = lower value 0.952 | locus YMR231W, strain pep5, stronger effect = lower value 0.969 | locus YMR263W, strain SAP30, stronger effect = lower value 0.893 | locus YMR307W, strain GAS1, stronger effect = lower value 0.791 | locus YNL067W, strain RPL9B, stronger effect = lower value 0.93 | locus YNL128W, strain TEP1, stronger effect = lower value 0.941 | locus YNL209W, strain ssb2, stronger effect = lower value 0.971 | locus YNL233W, strain BNI4, stronger effect = lower value 0.901 | locus YNL248C, strain rpa49, stronger effect = lower value 0.919 | locus YNL322C, strain KRE1 (second series), stronger effect = lower value 0.946 | locus YNR049C, strain mso1, stronger effect = lower value 0.943 | locus YOL012C, strain htz1 1.5 | locus YOR001W, strain rrp6, stronger effect = lower value 0.896 | locus YOR061W, strain CKA2, stronger effect = lower value 0.912 | locus YOR070C, strain gyp1, stronger effect = lower value 0.961 | locus YOR080W, strain dia2, stronger effect = lower value 0.965 | locus YOR083W, strain WHI5, stronger effect = lower value 0.928 | locus YOR106W, strain vam3, stronger effect = lower value 0.917 | locus YOR136W, strain idh2, stronger effect = lower value 0.938 | locus YOR184W, strain ser1, stronger effect = lower value 0.9 | locus YOR265W, strain rbl2, stronger effect = lower value 0.96 | locus YPL078C, strain atp4, stronger effect = lower value 0.905 | locus YPL106C, strain sse1, stronger effect = lower value 0.928 | locus YPL240C, strain hsp82, stronger effect = lower value 0.95 | strain wtn01, stronger effect = lower value 0.909
active: locus YAL013W, strain DEP1, stronger effect = lower value 0.892 | locus YBR021W, strain FUR4, stronger effect = lower value 0.844 | locus YCL029C, strain bik1, stronger effect = lower value 0.88 | locus YCL061C, strain MRC1, stronger effect = lower value 0.918 | locus YDL185W, strain tfp1, stronger effect = lower value 0.423 | locus YDL192W, strain arf1, stronger effect = lower value 0.884 | locus YDR101C, strain arx1, stronger effect = lower value 0.906 | locus YDR137W, strain rgp1, stronger effect = lower value 0.834 | locus YDR318W, strain mcm21, stronger effect = lower value 0.885 | locus YDR388W, stronger effect = lower value 0.876 | locus YDR392W, strain spt3, stronger effect = lower value 0.358 | locus YDR502C, strain sam2, stronger effect = lower value 0.904 | locus YEL003W, strain gim4, stronger effect = lower value 0.887 | locus YEL061C, strain CIN8, stronger effect = lower value 0.923 | locus YER110C, stronger effect = lower value 0.886 | locus YER155C, strain BEM2 (second series), stronger effect = lower value 0.679 | locus YER155C, strain BEM2, stronger effect = lower value 0.85 | locus YGL078C, strain dbp3, stronger effect = lower value 0.815 | locus YGL086W, strain mad1, stronger effect = lower value 0.91 | locus YGL227W, strain vid30, stronger effect = lower value 0.905 | locus YHR079C, strain IRE1 (second series), stronger effect = lower value 0.888 | locus YHR094C, strain hxt1, stronger effect = lower value 0.879 | locus YHR129C, strain ARP1, stronger effect = lower value 0.916 | locus YHR142W, strain chs7, stronger effect = lower value 0.735 | locus YHR200W, strain rpn10, stronger effect = lower value 0.869 | locus YIL125W, strain kgd1, stronger effect = lower value 0.715 | locus YIR030C, strain dcg1, stronger effect = lower value 0.878 | locus YJL129C, strain trk1, stronger effect = lower value 0.815 | locus YJL134W, strain LCB3, stronger effect = lower value 0.909 | locus YJL166W, strain qcr8, stronger effect = lower value 0.893 | locus YJL168C, strain set2, stronger effect = lower value 0.872 | locus YKL009W, strain mrt4, stronger effect = lower value 0.452 | locus YKL068W, stronger effect = lower value 0.797 | locus YKL085W, strain MDH1 (second series), stronger effect = lower value 0.667 | locus YKL085W, strain MDH1, stronger effect = lower value 0.667 | locus YKR001C, strain vps1, stronger effect = lower value 0.83 | locus YLR102C, strain apc9, stronger effect = lower value 0.881 | locus YLR221C, strain rsa3, stronger effect = lower value 0.895 | locus YLR262C, strain YPT6 (second series), stronger effect = lower value 0.821 | locus YLR320W, strain mms22, stronger effect = lower value 0.785 | locus YLR330W, strain CHS5, stronger effect = lower value 0.896 | locus YLR371W, strain rom2, stronger effect = lower value 0.898 | locus YLR418C, strain cdc73, stronger effect = lower value 0.814 | locus YML016C, strain PPZ1, stronger effect = lower value 0.91 | locus YML124C, strain tub3, stronger effect = lower value 0.867 | locus YMR078C, strain ctf18, stronger effect = lower value 0.839 | locus YMR205C, strain PFK2, stronger effect = lower value 0.844 | locus YMR223W, strain ubp8, stronger effect = lower value 0.9 | locus YNL071W, strain lat1, stronger effect = lower value 0.734 | locus YNL250W, strain rad50, stronger effect = lower value 0.767 | locus YNL271C, strain bni1, stronger effect = lower value 0.794 | locus YNL298W, strain CLA4, stronger effect = lower value 0.538 | locus YNL307C, strain MCK1, stronger effect = lower value 0.848 | locus YNR052C, strain pop2, stronger effect = lower value 0.908 | locus YOL147C, strain pex11, stronger effect = lower value 0.872 | locus YOR069W, strain VPS5, stronger effect = lower value 0.925 | locus YOR144C, strain elg1, stronger effect = lower value 0.874 | locus YOR270C, strain vph1, stronger effect = lower value 0.731 | locus YOR290C, strain snf2, stronger effect = lower value 0.797 | locus YOR316C, strain cot1, stronger effect = lower value 0.875 | locus YPL051W, strain arl3, stronger effect = lower value 0.897 | locus YPR119W, strain clb2, stronger effect = lower value 0.856 | locus YPR141C, strain kar3, stronger effect = lower value 0.802 | locus YPR163C, strain tif3, stronger effect = lower value 0.906 | locus YPR167C, strain met16, stronger effect = lower value 0.873
